In PubChem BioAssay AID1259415 (National Center for Advancing Translational Sciences (NCATS), 2018):
Several values for one entry are separate records, joined by “and”; a condition that tells them apart may be missing. Equal entries are not always repeated. Among all 410,000 compounds or so, about 18,000 (4.4%) were called active. Not shown: some 7% with an inconclusive outcome. Rule as the data show it: active = activity change below about -60%; inconclusive = no clear call, values can overlap the other calls; inactive = above about -39%. This excerpt belongs to a sample that is enriched for actives.

Experiment: qHTS Assay for inhibitors of the human cytomegalovirus (HCMV)
Conditions: HFF cells, HCMV-luciferase reporter, 72 h; at 57.5 µM; stronger effect = lower value
Procedure, shortened: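 Steps: HFFs plated, 16 h 37C; compounds added; HCMV-luciferase added to MOI 1 PFU/cell; 72 h 37C; OneGlo reagent, 5 min room temperature; luminescence read, normalized to controls.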
% is scaled to controls: 0 for no effect and ±100 for the full control effect.

Row | SMILES | activity change, negative = inhibition
1 | COc1ccc(NC(=O)N(C)C[C@@H]2OCCCC[C@@H](C)Oc3ccc(NC(=O)NC4CCCCC4)cc3C(=O)N([C@H](C)CO)C[C@@H]2C)cc1 | 1.75% (inactive)
2 | CCn1c(C)c(C)c2cc(C(=O)N3CCN(c4cccc(C)c4C)CC3)ccc21 | 0% (inactive) and 13.6% (inactive)
3 | COc1cc(/C=C/CNC[C@H]2O[C@@H](n3cnc(C(N)=O)n3)[C@H](O)[C@@H]2O)ccc1O | -3.95% (inactive)
4 | O=S(=O)(NCCc1ccc(Cl)cc1)c1cccs1 | -79.1% (active)
5 | COc1ccc(OCc2n[nH]c(=S)n2N)cc1 | 39.1% (inactive)
6 | COc1ccccc1Nc1nc(N)nc(CSC(=S)N2CCOCC2)n1 | 37.2% (inactive)
7 | COc1cccc(NC(=O)c2nn(C34CC5CC(CC(C5)C3)C4)cc2[N+](=O)[O-])c1 | -71.1% (active)
8 | CCOC(=O)c1ccc(N2C(=O)c3n[nH]c(-c4ccco4)c3C2c2ccc(O)cc2)cc1 (centres undefined) | -8.9% (inactive)
9 | C/C(=N/NC(=O)CSc1ccccn1)c1ccc([N+](=O)[O-])cc1 | 21.4% (inactive)
10 | CCc1ccc(C2CC(=O)c3c([nH]c(C(=O)OCc4ccc(C)cc4)c3C)C2)cc1 (centres undefined) | -27.1% (inactive)
11 | Cc1ccc(NC(=O)CN2C(=O)CC(C)Sc3ccccc32)c(C)c1 (centres undefined) | -2.3% (inactive)
12 | O=C(C1CC1)N1CCc2cc(Br)cc(S(=O)(=O)N3CCN(c4ccccc4F)CC3)c21 | 6.64% (inactive)
13 | COc1cc(NC(=O)c2nn(-c3ccc(C)cc3)c(=O)c3c2c2ccccc2n3C)cc(OC)c1OC | 8.56% (inactive)
14 | CCOc1ccc(-n2cnc3c(=O)[nH]c(N)nc32)cc1 | 29.7% (inactive)
15 | CC(=O)c1ccc(NS(=O)(=O)c2ccc(-c3cc(C)no3)s2)cc1 | 0% (inactive)
16 | Cc1cc(C)cc(-n2c(SCC(=O)NCC3CCCO3)nc3c([nH]c4ccccc43)c2=O)c1 (centres undefined) | 10.8% (inactive)
17 | CCCCC[C@H](C)N1C[C@@H](COCc2ccccc2)Oc2cc(N3CC[C@@H](N(C)C)C3)ccc2S1(=O)=O | -94.8% (active)
18 | Cc1ccc(CNC(=O)CCCNC(=O)c2ccc(Cl)cc2)n1C | 43.4% (inactive)
19 | COc1ccccc1N1CC(C(=O)Nc2nnc(SCC(=O)NC(C)C)s2)CC1=O (centres undefined) | 45.2% (inactive)
20 | Cc1cccc(OCCCC(=O)Nc2sc3c(c2C(N)=O)CCC(C)C3)c1 (centres undefined) | -6.01% (inactive)
21 | COc1cc(C(=O)NCCS(=O)(=O)N2CCN(c3ccccc3)CC2)cc(OC)c1OC | 38.7% (inactive)
22 | COc1ccc(NC(=O)Nc2ccc3nsnc3c2)cc1 | -62.9% (active)
23 | CCOC(=O)C1=NN(c2ccc(Cl)cc2)/C(=C/C2=NCCc3cc(OC)c(OC)cc32)S1 | 27.1% (inactive)

Row | SMILES | activity change, negative = inhibition
24 | O=C(CCCn1c(=O)c2cccn2c2cccnc21)NCc1ccc(F)cc1 | -18% (inactive)
25 | COc1ccc(-c2nc3c(c(SCC(=O)Nc4ccc(C(=O)O)cc4)n2)Cc2ccccc2O3)cc1 | 42.3% (inactive)
26 | COc1ccc(Nc2ncc(C(=O)Nc3cc(C)ccc3OC)c3ccccc23)cc1 | -108% (active)
27 | Cn1c(SCC(=O)Nc2cccc(O)c2)nnc1-c1ccc(S(=O)(=O)N2CCOCC2)cc1 | -70.3% (active)
28 | CCOc1ccc2nc(N3CCCC(C(=O)Nc4cc(C)ccc4C)C3)sc2c1 (centres undefined) | 69.3% (inactive)
29 | COc1ccc2c(c1)c(N1CCCC1=O)c(C(=O)Nc1ccc(OC)c(Cl)c1)n2C | -18.9% (inactive)
30 | CCOc1ccccc1C(=O)NCC(c1ccc(N(C)C)cc1)N1CCCC1 (centres undefined) | -6.83% (inactive)
31 | COc1cccc(N2CCN(c3ccc4nnc(CCC(=O)N5CCN(C)CC5)n4n3)CC2)c1 | -14.4% (inactive)
32 | Cc1noc(C)c1C(=O)NC(C)c1ccc2c(c1)OCO2 (centres undefined) | 59.8% (inactive)
33 | CCN1C(=O)C(C(=O)NC(C)c2ccccc2)C2CC1(C)Oc1ccccc12 (centres undefined) | -37% (inactive)
34 | Cc1nc(NC(=O)CN(C)S(=O)(=O)c2ccc(Cl)cc2)sc1C | 12.3% (inactive)
35 | CCOC(=O)c1c(NC(=O)COC(=O)c2ccc(S(=O)(=O)C(F)F)cc2)sc(C(=O)N(C)C)c1C | 6.79% (inactive)
36 | CCOC(=O)C1=C(C)NC(SC)=NC1c1ccccc1 (centres undefined) | -75.9% (active)
37 | NS(=O)(=O)c1ccc2nc(NC(=O)COc3ccccc3)sc2c1 | -8.44% (inactive)
38 | Cc1nc(SCC(=O)N2CCN(c3ccccc3)CC2)[nH]c(=O)c1C | 17.7% (inactive)
39 | CCOc1ccccc1N(C)C(=O)c1cc2c(s1)-c1ccccc1OC2 | 2.75% (inactive)
40 | CN1CN(C)c2ccc([N+](=O)[O-])c3cccc1c23 | -90% (active)
41 | Cc1cccc(Cn2c(SCc3ccc(C(=O)N4CCC(C)CC4)cc3)nc3ccncc32)c1 | -62.6% (active)
42 | COc1ccccc1C(=O)NCCC(=O)N(C)Cc1cccnc1 | 0% (inactive)
43 | Cn1c(Cc2csc(N)n2)nnc1SC/C=C/c1ccccc1 | -18.7% (inactive)
44 | CC(C)Nc1ncnc2c1nnn2Cc1ccccc1 | 45.3% (inactive)
45 | O=S(=O)(NCC(c1ccco1)N1CCOCC1)c1cc(F)ccc1F (centres undefined) | 10.6% (inactive)
46 | CCOC(=O)c1cc2c(=O)n3ccccc3nc2n(CCCOC)c1=NC(=O)C(C)(C)Oc1ccc(Cl)cc1 | 6.81% (inactive)

Row | SMILES | activity change, negative = inhibition
47 | C=C1CCN([C@H](C(=O)NCc2cc(OC)c(OC)c(OC)c2)C(C)C)S(=O)(=O)c2ccccc21 | 9.82% (inactive)
48 | COc1ccc(CCNC(=O)COC(=O)Cc2ccccc2F)cc1 | 3.43% (inactive)
49 | CCCCOc1ccc(Cl)cc1CSc1nncn1N | -20.2% (inactive)
50 | COc1ccc(C(=O)/C=C/c2cccnc2)c(OC)c1 | -71.6% (active)
51 | Cc1cc(C)c2nc(SCC(=O)N(C)C3CCS(=O)(=O)C3)cc(C)c2c1 (centres undefined) | 25.8% (inactive)
52 | CCOC(=O)c1c(C)[nH]c2c1-c1ccccc1C(=O)C2=O | -99.7% (active)
53 | COc1ccc(C(=O)N2CCC(c3nc4ccccc4o3)CC2)cc1 | 43.5% (inactive)
54 | O=C(Nc1ccc(N2CCN(C(=O)c3ccccc3)CC2)c(Cl)c1)c1ncn[nH]1 | -25.4% (inactive)
55 | Cc1cccc(NC(=O)Nc2cccc(Oc3c(F)c(F)c(F)c(F)c3F)c2)c1 | -76.5% (active)
56 | Cc1nc(CNS(=O)(=O)c2cc([N+](=O)[O-])ccc2C)cs1 | 17.1% (inactive)
57 | C/C(=N\NC(=O)C1(C)CC1(Br)Br)c1ccc(C)cc1C (centres undefined) | 2.84% (inactive)
58 | CCC(=O)N1CCc2cc(CNC(=O)Nc3ccccc3Cl)ccc21 | 38.6% (inactive)
59 | COc1cccc(NC(=S)NC(=O)c2c(Cl)c(C)nn2C)c1 | 12.6% (inactive)
60 | Cc1cccc(NC(=O)CSc2ncc(-c3ccccc3)[nH]2)c1C | 45.4% (inactive)
61 | O=C(CN1CCN(c2ccc(Cl)cc2)CC1)c1ccccc1 | -68.8% (active)
62 | Cc1cccc(OC(C)C(=O)N2CCc3ccccc3C2)c1 (centres undefined) | -31.1% (inactive)
63 | O=C(NCc1ccccc1Cl)c1cccn1-c1nnc(N2CCCCC2)s1 | 0% (inactive)
64 | O=C(CCC(=O)N1CC2CCCN2c2ccccc21)NCc1ccccc1Cl (centres undefined) | -6.89% (inactive)
65 | COC(=O)c1ccc(COc2ccc(C#N)cc2)o1 | -13.9% (inactive)
66 | COc1ccccc1CCNS(=O)(=O)c1cn(C)nc1C | -2.46% (inactive)
67 | Cc1ccc(-c2nnc(CN3CCN(C)CC3)o2)cc1 | 145% (inactive)
68 | CCCCOC(=O)CSc1ncnc2sc3c(c12)CCC(C)C3 (centres undefined) | -8.12% (inactive)
69 | CC(=O)Nc1ccc(-c2csc(NC(=O)Nc3ccccc3)n2)cc1 | -99.1% (active)

Row | SMILES | activity change, negative = inhibition
70 | CCn1c(C(C)NC(=O)c2ccc(C)cc2)n[nH]c1=S (centres undefined) | 12.4% (inactive)
71 | Cc1ccc(C(C(=O)NCC2CCCO2)N(C(=O)c2snc(C(N)=O)c2N)c2ccc(C(C)C)cc2)o1 (centres undefined) | -9.39% (inactive)
72 | CCOc1cc(C2C(C(=O)OC)=C(C)NC3=C2C(=O)c2ccccc23)ccc1O (centres undefined) | -8.78% (inactive)
73 | CC1(C)CC(=O)c2cc(OCC(=O)NCC3CCCO3)ccc2O1 (centres undefined) | 55.1% (inactive)
74 | CCC(Cc1ccccc1)NS(=O)(=O)c1ccc2c(c1)NC(=O)CS2 (centres undefined) | -70.6% (active)
75 | COc1ccc(CCn2c(=N)c(C(=O)NCc3ccco3)cc3c(=O)n4cccc(C)c4nc32)cc1 | -83.4% (active)
76 | Cc1c(-c2nc(-c3ccc4c(c3)OCO4)no2)nnn1-c1ccc(Br)cc1F | -0.877% (inactive)
77 | CC(C)NC(=O)c1nnc2n1CCN(C(=O)C1(c3ccc(Cl)cc3)CCCC1)C2 | -2.1% (inactive)
78 | COc1cccc2c1cc1c(=O)n(CC(=O)N3CCN(c4ccccc4)CC3)nc(C)n12 | 3.76% (inactive)
79 | CCOC(=O)c1c(C)oc2nc(C)nc(N3CCN(c4ccc(OC)cc4)CC3)c12 | -14.4% (inactive)
80 | COc1ccc(N2CCN(c3nc(-c4ccccc4F)nc4ccccc34)CC2)cc1 | -30% (inactive)
81 | CCc1ccccc1NC(=O)CSc1nc(C)c(C(=O)Nc2ccccc2)c(-c2ccc(Cl)cc2)c1C#N | -35.3% (inactive)
82 | O=C1CCCCC1C(=O)c1ccccc1 (centres undefined) | 7.64% (inactive)
83 | Brc1ccc2c(c1)NC(c1cccnc1)=NC(c1ccccc1)=N2 | 21.9% (inactive)
84 | Cc1ccccc1OCC(=O)Nc1c(C(=O)Nc2ccccc2F)oc2ccccc12 | 11.7% (inactive)
85 | CCOc1ccc(/C=C(\C#N)c2nc3ccccc3c(=O)[nH]2)cc1OC | 18% (inactive)
86 | CCOc1ccc(CCNC(=O)C2CCN(c3ccc(N4CCOCC4)nn3)CC2)cc1OCC | 2.74% (inactive)
87 | CN(C)CCCN(C(=O)c1ccc(S(=O)(=O)N2CCCCCC2)cc1)c1nc2ccc(Br)cc2s1 | -66.2% (active)
88 | C=C(C)C1CC=C(C)/C(=N\NC(=O)CNc2ccccc2OC)C1 (centres undefined) | -21.5% (inactive)
89 | Cc1ccc(NC(=O)Nc2nnc(-c3ccncc3)s2)cc1 | -99.3% (active)
